The source of these data is PubChem BioAssay (NCI).

Each structure is given as a SMILES string. The panel holds about 83,000 compounds, 20% with a hit somewhere; the sample as a whole holds those more often.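 Note: values are percent growth. 100 is the growth of untreated cells, values between 100 and 0 indicate rising inhibition; between -100 and 0 indicates cell death.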 Unmarked numbers belong to inactive results. Active and inactive are the calls of the source. Rule for the calls: active = growth percent below 10; inactive = the rest.

Assay in all cases: NCI-60 one-dose screen, 48 h (100 = growth as untreated, 0 = no growth, -100 = all killed)
Common to all, as to conditions: 10 µM unless noted

For assay [1], the system named is SK-MEL-2 melanoma.
Assay [2] relates to EKVX NSCLC.
For assay [3], the system named is SN12C renal.
For assay [4], the system named is UO-31 renal.
For assay [5], the system named is TK-10 renal.
Assay [6] relates to ACHN renal.
Assay [7] deals with CAKI-1 renal.
Assay [8] relates to A498 renal.
For assay [9], the system named is CCRF-CEM leukemia.
The subject of assay [10] is MOLT-4 leukemia.

For `CC(=O)NC1=C(C#N)C(c2ccccc2Cl)c2c(ccc3ccccc23)O1` (stereo not given), the growth in assay [1] is 59.2%; in [2], 63.5%; in assay [3], 70.8%; in [4], 49.8%; in assay [5], 141%; in assay [6], 65%. Moreover, the growth in assay [7] was 37.2%; in assay [8], 56.2%; in assay [9], 60.8%; in [10], 50.2%.

As for `CC1=CC(=O)N(c2cccc3c(N4C(=O)C=C(C)C4=O)cccc23)C1=O`, the growth in assay [1] was 87.5%; in assay [2], 108%; in assay [3] it was 93.3%; in assay [4] it was 33.3%; in [5] it was 35.3%; in [6], 1.27% (active). Further, the growth in assay [7] was 10.9%; in [8], 124%; in assay [9], 11.2%; in assay [10], 4.75% (active).

Consider `Cn1c2c(c3ccc(Cl)cc31)-n1cccc1C2=O`, for which the growth in assay [1] was 84.6%; in [2], 86.4%; in assay [3] it was 74.5%; in assay [4], 57.5%; in assay [5] it was 88.2%; in assay [6] it was 78.2%. Further, the growth in assay [7] was 83.2%; in assay [8], 89.6%; in assay [9] it was 85.7%; in assay [10], 64.2%.

Take `O=c1[nH]ncc(Br)c1Br`: the growth in assay [1] was 45.1%; in [2], 78.8%; in assay [3], 63.6%; in assay [4], 52%; in [5] it was 65.8%; in [6] it was 87.3%. The growth is 86.4% in assay [7], 108% in assay [8], 27.6% in assay [9] and 35.4% in assay [10].

With `O=C1NC(c2ccc(Cl)c(Cl)c2)=C/C1=C\c1ccccc1`, the growth is 107% in [1]; 70.8% in assay [2]; 71.8% in assay [3]; 29.2% in assay [4]; 100% in [5]; 4.37% (active) in [6]. The growth in [7] was 49.3%; in assay [8], 105%; in assay [9] it was 45.8%; in [10], 53.9%.

Regarding `OCC1OC(n2cnc3c(Cl)ncnc32)CC1O` (stereo not given), the growth in assay [1] was 108%; in [2] it was 113%; in assay [3] it was 96.5%; in assay [4] it was 76.9%; in [5] it was 106%; in assay [6], 95.6%. Also, the growth in assay [7] was 94.1%; in assay [8], 106%; in [9] it was 98.2%; in assay [10], 91.9%.

Regarding `Oc1cccc2ccc(N/N=C/c3cc(CN4CCCCC4)c(O)c4ncccc34)nc12`, the growth in [1] was -4.78% (active); in assay [2], 20%; in assay [3], 17.6%; in assay [4] it was -19% (active); in [5], 32.5%; in assay [6] it was -28.9% (active). Further, the growth is 6.88% (active) in [7], 38.9% in assay [8], 10.7% in assay [9] and 7.17% (active) in assay [10].

For the compound `CN1CCN(CC#CCn2c3c(c4ccccc42)C[C@]2(C)[C@H]4CC[C@@H]5[C@H]6[C@H]7OC(=O)[C@@]6(CCC7(C)C)CC[C@@]5(C)[C@]4(C)CC[C@H]2C3(C)C)CC1`, the growth is 118% in assay [1]; 99.2% in assay [2]; 52.8% in assay [3]; 67.2% in [4]; 161% in assay [5]; 91.3% in assay [6]. Also, the growth in assay [7] was 52.4%; in assay [8], 71.6%; in [9] it was -0.753% (active); in [10], 41.6%.

Regarding `Cn1cccc1/C=C1/SC(=S)N(CCc2ccc(O)cc2)C1=O`, the growth in assay [1] was 64.7%; in assay [2], 61%; in assay [3], 60%; in assay [4], 53.7%; in [5], 110%; in [6], 59.9%. The growth in assay [7] was 44.7%; in [8] it was 81.8%; in assay [9], 21.9%; in assay [10] it was 31%.

As for `COc1c(N)c2c(c([N+](=O)[O-])c1OC)C(=O)OC2`, the growth in assay [1] was 102%; in [2] it was 111%; in assay [3], 93.5%; in assay [4], 83.4%; in assay [5] it was 103%; in assay [6], 117%. Moreover, the growth in [7] is 115%; in [8], 104%; in assay [9], 96.2%; in assay [10], 81.2%.

Take `CC(C)/C=C/CC[C@](C)(O)[C@H]1CC[C@]2(C)[C@@H]1CC[C@@H]1[C@@]3(C)C/C(=C/c4cccc(C(F)(F)F)c4)C(=O)C(C)(C)[C@@H]3CC[C@]12C`: the growth in assay [1] is 126%; in [2], 103%; in assay [3] it was 89.2%; in assay [4], 79.6%; in assay [5], 157%; in assay [6], 97%. The growth in assay [7] is 64.3%; in [8], 99%; in assay [9], 86.9%; in assay [10], 88.3%.

Turning to `CCCCN1CCCCn2c1nc1c2c(=O)n(C)c(=O)n1C`, the growth in [1] was 91.9%; in [2], 105%; in assay [3] it was 102%; in [4], 93.1%; in [5], 103%; in assay [6], 107%. Moreover, the growth in [7] was 95.5%; in assay [8] it was 96.3%; in assay [9], 113%; in assay [10] it was 96.6%.
